PubChem BioAssay (NCI)
About 79,000 compounds went through this panel and 15% of them were active in at least one assay; those are over-represented in the sample as a whole. No stated cut-off is given here; in the data, active means growth inhibition above about 70%; inactive means the rest.

Experiments:
[1] = NCI Yeast Anticancer Drug Screen. Data for the rad50 strain (AID 155);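 further: 0% = growth of vehicle-only cultures of the same strain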; settings: S. cerevisiae rad50 strain growth inhibition; at 50.0 µM; stronger effect = higher value
In short: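 Growth of the mutant yeast was measured after compound exposure and referenced to vehicle-treated cultures.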

[2] = NCI Yeast Anticancer Drug Screen. Data for the mec2-1 strain (AID 157); settings: S. cerevisiae mec2-1 strain, at 50.0 µM, stronger effect = higher value
In short: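 Compounds were applied to mec2-1 yeast cells. Their growth was then compared with that of vehicle-treated cultures to give growth inhibition.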

[3] = NCI Yeast Anticancer Drug Screen. Data for the sgs1 mgt1 strain (AID 161);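 further: 0% = growth of cultures given vehicle only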; settings: S. cerevisiae sgs1 mgt1 strain, at 50.0 µM, stronger effect = higher value
In short: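 Percent growth inhibition was derived by comparing compound-exposed mutant yeast with vehicle-exposed cultures. The strain carries alterations in DNA damage repair.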

[4] = NCI Yeast Anticancer Drug Screen. Data for the cln2 rad14 strain (AID 165);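 further: 0% = growth equal to vehicle treated cultures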; settings: S. cerevisiae cln2 rad14 strain, at 50.0 µM, stronger effect = higher value
In short: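 Strain: cln2 rad14 yeast, altered in cell cycle control and DNA damage repair. Read-out: growth inhibition vs vehicle.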

[5] = NCI Yeast Anticancer Drug Screen. Data for the bub3 strain (AID 167); settings: S. cerevisiae bub3 mutant strain, at 50.0 µM, stronger effect = higher value
In short: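 Whole-cell yeast assay. The mutant strain was incubated with compounds, and growth inhibition was determined by comparison with vehicle-treated cells.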

[6] = NCI Yeast Anticancer Drug Screen. Data for the mlh1 rad18 strain (AID 175); settings: S. cerevisiae mlh1 rad18 strain growth inhibition; at 50.0 µM; stronger effect = higher value
In short: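 A repair-deficient yeast strain is exposed to test compound, and growth is scored relative to vehicle-treated controls.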

Measured: growth inhibition

Cc1nn(C(=O)c2ccccc2O)c2c1C(c1ccc(O)cc1)SC(N)=N2 (configuration not stated)
inactive: [1] 16.1% | [2] 1.95% | [3] 29.4% | [4] 1.65% | [5] 43.6% | [6] 6.65%

COC(SC)(C(=O)O)c1cc(-c2c(Cl)cccc2Cl)no1 (configuration not stated)
inactive: [1] -5.4% | [2] -6.8% | [3] -9.35% | [4] -11.4% | [5] 12.2% | [6] -1%

CCC(=O)NN(C(C)=O)c1ccccc1
inactive: [1] 10.3% | [2] -21.4% | [3] 6.4% | [4] -16.2% | [5] 8.8% | [6] 18.9%

CC(=O)CC(=O)c1ccc(Cl)cc1
inactive: [1] -28.4% | [2] -11.4% | [3] -10.8% | [4] -13.6% | [5] -4.1% | [6] -0.25%

CN(C)c1ccc(Cc2ccc(N(C)C)c3cccnc23)c2ncccc12
inactive: [1] -5.45% | [2] -9.65% | [3] 13.7% | [4] -13.4% | [5] 12.3% | [6] 1.4%

CC(=O)[O-].[Mn+3].[O-]c1ccccc1C=NCCNCCN=Cc1ccccc1[O-]
inactive: [1] 17.9% | [2] 8.1% | [3] 49.6% | [4] -7.35% | [5] 8.3% | [6] 51.1%

CC(C)N1COC(c2ccccc2)C1 (configuration not stated)
inactive: [1] 6.05% | [2] 0.35% | [3] -19.1% | [4] -17.9% | [5] -24.9% | [6] -26.1%

CCCCCCCCCCC1OCC(C)(C)CO1
inactive: [1] 10.3% | [2] -12.2% | [3] 17.4% | [4] -7.5% | [5] 1.65% | [6] 11.4%

COC1C(OC(N)=O)C(O)C(Oc2ccc3c(O)c(NC(=O)c4ccc(O)c(CC=C(C)C)c4)c(=O)oc3c2C)OC1(C)C (configuration not stated)
inactive: [1] 7.2% | [2] -23.4% | [3] 1.7% | [4] -6.1% | [5] 9.1% | [6] 26.4%

CCC(Cl)(c1ccccc1)C(O)C(=O)OC(C)C (configuration not stated)
inactive: [1] 8% | [2] 2.65% | [3] 10.8% | [4] -2.35% | [5] -6.3% | [6] 11.8%

COC(=O)CCC(=O)O
inactive: [1] 8.6% | [2] -0.1% | [3] 11.2% | [4] -8.05% | [5] -2.05% | [6] 43.4%

CSC(=NC(=O)c1c(Cl)cccc1Cl)SC
inactive: [1] 21.8% | [2] 14.2% | [3] 40.2% | [4] 11.3% | [5] 42.4% | [6] 31.9%

CC(C)CN(CC#N)CC(C)C
inactive: [1] -31.8% | [2] -26.9% | [3] -34.5% | [4] 15.1% | [5] -49.1% | [6] -50%

N#Cc1c(N)nc2c(c(-c3ccc(Cl)cc3)nn2-c2ccccc2)c1C#N
inactive: [1] -2.45% | [2] -17.4% | [3] -34.8% | [4] 11.1% | [5] -23.9% | [6] 6.1%

N/C=N/OCc1ccccc1
inactive: [1] 10% | [2] 5.05% | [3] 9% | [4] 4.7% | [5] -3.75% | [6] 5.75%

CCN(CC)/[N+]([O-])=N/O
inactive: [1] 26.6% | [2] -14.8% | [3] -2.35% | [4] -0.6% | [5] 15.8% | [6] 16.1%

N#CC1c2ccccc2C=CN1C(=O)c1ccccc1 (configuration not stated)
inactive: [1] -15.9% | [2] -15.9% | [3] 12.5% | [4] -18.9% | [5] -8.95% | [6] -24.4%

O=C(CCC(=O)OCCCl)OCCCl
inactive: [1] -3.4% | [2] -18.9% | [3] -5.6% | [4] -7.75% | [5] 9.05% | [6] -7.45%

CCCCCCCC(=O)CC(C)C
inactive: [1] 12.1% | [2] -11.7% | [3] 0.6% | [4] -2.5% | [5] -21.4% | [6] 6.65%

CCOC(=O)C(NC(C)=O)C(=O)OCC
inactive: [1] -3.4% | [2] 10.2% | [3] 3.5% | [4] -12.6% | [5] -7.15% | [6] -16.4%

Cc1ccc(C)c(NC(=O)Oc2ccc(Cl)cc2Cc2ccccc2)c1
inactive: [1] 5.35% | [2] -3.5% | [3] 0.05% | [4] 11.8% | [5] 8.2% | [6] 7.1%

ClC(Cl)(Cl)C(N1CCN(c2ccccc2)CC1)N1CCN(c2ccccc2)CC1
inactive: [1] 8.95% | [2] -34% | [3] -29.4% | [4] -38.5% | [5] -25.9% | [6] -17.6%

CC(C)N(CCCCO)C(C)C
inactive: [1] -0.75% | [2] -0.3% | [3] 14.2% | [4] 0.05% | [5] 2.7% | [6] 3.3%

COC(=O)NC1C(C)OC(OC2C/C=C(/C)C3C=CC4C(OC5CC(OC6CCC(OC7CC(O)C(OC8CCC(O)C(C)O8)C(C)O7)C(C)O6)C(OC(C)=O)C(C)O5)C(C)CC(C)C4C3(C)/C(O)=C3/C(=O)OC4(CC(C=O)=CC(O)C4/C=C\2C)C3=O)CC1(C)[N+](=O)[O-] (configuration not stated)
inactive: [1] 21.1% | [2] 20.9% | [3] 22.2% | [4] 25.6% | [5] 22.9% | [6] -38%

COc1ccc(CN=CN/C(C#N)=C(\N)C#N)cc1OC
inactive: [1] -21.2% | [2] -49.8% | [3] -28.6% | [4] 6.55% | [5] 4.35% | [6] -23.6%

CCOC(=O)c1c[nH]c2c(=O)n(C)c(=O)[nH]c12
inactive: [1] 7.25% | [2] -7.75% | [3] 3.5% | [4] -28.8% | [5] 0.5% | [6] 24.1%

Nc1cccc(NC(=O)c2cccc(N)c2)c1
inactive: [1] 9.8% | [2] -4.75% | [3] 2.2% | [4] 10.4% | [5] 11.4% | [6] 18.1%

COc1ccc(COC(=O)Nc2cccc(Cl)c2C)cc1
inactive: [1] -1.2% | [2] 8.95% | [3] 14.8% | [4] -25.7% | [5] -8.85% | [6] -3.2%

CCNCc1ccccc1
inactive: [1] -18.2% | [2] -0.25% | [3] -22.1% | [4] -66.5% | [5] -10.9% | [6] -18.8%

CC(=O)CC(=O)Nc1ccccc1[N+](=O)[O-]
inactive: [1] -7.05% | [2] -24.4% | [3] -0.65% | [4] 15.9% | [5] 7.05% | [6] -9.65%

CCOC(=O)C1CCC(=O)C(CC)=C1C (configuration not stated)
inactive: [1] -6.8% | [2] -40.3% | [3] 8.5% | [4] -1.85% | [5] -6.5% | [6] -6.5%

O=C(Nc1ccccc1)N1CC2(CN1)CNN(C(=O)Nc1ccccc1)C2
inactive: [1] -3.35% | [2] -3.25% | [3] 15.7% | [4] -8% | [5] -3.35% | [6] -9.75%

COc1ccc(S(=O)(=O)Oc2ccc(Cl)cc2)cc1
inactive: [1] -2.35% | [2] 11.6% | [3] 18.1% | [4] -234% | [5] 42.5% | [6] 9.05%

O=c1c2[nH]cnc2n(-c2ccccc2)c(=S)n1-c1ccccc1
inactive: [1] 6.5% | [2] 1.8% | [3] -26.1% | [4] -6.55% | [5] -26.9% | [6] 13.8%

CC(=O)n1cc(CS)c(=O)[nH]c1=O
inactive: [1] -6.2% | [2] 1.2% | [3] -2.5% | [4] -15.2% | [5] -2.6% | [6] -19.4%

COCCCNC1=C(C#N)C(=O)NC(c2cccs2)S1 (configuration not stated)
inactive: [1] 2% | [2] 0.15% | [3] 3.45% | [4] 1.25% | [5] 5.3% | [6] -34.8%

c1ccc(CSc2nn[nH]n2)cc1
inactive: [1] -5.3% | [2] -8.1% | [3] -0.8% | [4] -9.65% | [5] -2.45% | [6] -4.95%

COc1ccc2oc3c(ccc[n+]3C)c(=O)c2c1
inactive: [1] -22.9% | [2] -14.7% | [3] -12.1% | [4] 10.9% | [5] -2.9% | [6] -16.9%

CCOC(=O)CCC(NC(=O)C(CCC(=O)OCC)NC(=O)C(Cc1ccc([N+](=O)[O-])cc1)NC(C)=O)C(=O)NNC(=O)OC(C)(C)C (configuration not stated)
inactive: [1] -22.8% | [2] -28.4% | [3] -17% | [4] -3.35% | [5] -23.6% | [6] -7.3%

CN(C)c1ccccc1C(=O)N/N=C\c1ccc(O)c(O)c1
inactive: [1] 17.6% | [2] 14.2% | [3] 19.5% | [4] 5.75% | [5] 12.4% | [6] 22.2%

C[N+](C)(CCNCC(N)=O)CC(N)=O
inactive: [1] -17.6% | [2] -4.2% | [3] -19.1% | [4] -9.95% | [5] 5.15% | [6] -1.5%

CCCC1c2c(ccc3ccccc23)Oc2ccc3ccccc3c21
inactive: [1] -36.1% | [2] 2.4% | [3] -19.6% | [4] -2% | [5] -13.7% | [6] -1.35%
